PubChem BioAssay AID2685 (National Center for Advancing Translational Sciences (NCATS), 2010)
Out of some 320,000 compounds screened, about 2,100 (0.66%) were called active. Roughly 53% stayed inconclusive and do not appear here. Calls follow the shape of the dose curve; as a rule, active = well fitted inhibition curve with a large enough effect in the signal ratio, with a control signal flat (not every such curve was filed as active); inconclusive = small, poorly fitted or top-dose-only effect, or effect the other way, or a change in a side signal; inactive = flat fitted curve, though single readings scatter; the % refers to the signal ratio. The sample as a whole holds a higher share of actives than the screen did.

Experiment: qHTS Assay for Lipid Storage Modulators in Drosophila S3 Cells;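 as to cell number change: cells counted by Cell Tracker Red CMTPX staining in the red channel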
Settings: BODIPY lipid droplet fluorescence, 18-24 h, cells fed with added oleic acid; cell number change: measured here: cell count max response; series mostly up to 46.1 µM
Outline: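 Drosophila S3 cells loaded with oleic acid (400 uM, as added) and compounds at several concentrations; lipid droplets imaged by 488-nm laser-scanning cytometry, 500–530 nm intensity and object ratio to cell channel. Percent activity normalized to 20 uM Triacsin C.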
Potency is read from the fitted curve at half-maximal effect.

| Structure (SMILES) | Potency | cell number change [%] |
| --- | --- | --- |
| O=S(=O)(c1ccccc1)N1CCN(C2CCN(Cc3ccccc3)CC2)CC1 | inactive | 9.59 |
| O=C(CN1CCc2ccccc21)NC(=O)NCc1ccccc1 | inactive | – |
| Cc1c(C(=O)NCc2c(F)cc(F)cc2F)oc2ccc(S(=O)(=O)N3CCOCC3)cc12 | 2.91 µM (active) | -3.48 |
| CC(=O)NC(=S)Nc1ccc(NC(=S)NC(=O)/C=C/c2ccco2)cc1 | inactive | 15.8 |
| CCc1cc(=O)oc2cc(OCC(=O)NCCCN3CCCC3=O)ccc12 | inactive | 3.54 |
| Cc1ccc(C(O)(C(=O)NNc2ccc3ccccc3n2)c2ccc(C)cc2)cc1 | inactive | -2.27 |
| Cc1[nH]n(-c2ccccc2)c(=O)c1N=Nc1ccc(C(N)=O)cc1 | inactive | 15.5 |
| Cc1csc(NC(=O)CSc2nc3ccccc3c3c2CCCC3)n1 | inactive | 1.26 |
| COc1ccc(C)cc1NC(=O)C1CCC(CNc2c(N3CCOCC3)c(=O)c2=O)CC1 (stereo not given) | inactive | 18.9 |
| Oc1ccc(C[C@@H]2CNCCN2CCc2cccc3ccccc23)cc1 | inactive | -30.1 |
| COC(=O)c1c(NC(=O)CN2CCCC(C)C2)c2c(C)cccc2n1C (stereo not given) | 3.26 µM (active) | -24.5 |
| O=C(NNc1nc2c(F)cccc2s1)C1COc2ccccc2O1 (stereo not given) | inactive | – |
| COc1cccc(CNC(=O)CCC2CCCN(C(=O)c3cc(C)on3)C2)c1 (stereo not given) | inactive | 6.95 |
| CN(C)Cc1c(C(=O)N/N=C/c2ccccc2OCc2c(F)cccc2Cl)nnn1-c1nonc1N | 4.11 µM (active) | 0.435 |
| Cn1cccc1C(=O)OCC(=O)Nc1cc(C(C)(C)C)nn1-c1ccccc1 | inactive | 10.4 |
| COc1ccc(C2=NOC(C(=O)Nc3ccc4c(c3)OCO4)C2)cc1 (stereo not given) | inactive | 14.2 |
| CCCNc1nc2c(c(=O)n(C)c(=O)n2C)n1CCCc1ccccc1 | inactive | -29.8 |
| Cc1ccc(-c2nc(CS(=O)CC(=O)NCCCc3ccccc3)c(C)o2)cc1 (stereo not given) | inactive | 13.7 |
| CC(/C=N/NC(=O)c1cccnc1)=C\c1ccco1 | inactive | 4.96 |
| COc1ccccc1NC(=O)c1ccc(-n2ccnc2)c([N+](=O)[O-])c1 | inactive | 13 |
| COCCn1nnnc1SCC(=O)N1CCCCC1 | inactive | 6.22 |
| COc1ccc2c(c1)[nH]c1c(=O)n(N)cnc12 | inactive | 6.47 |
| CCOc1ccc(CCNC(=O)c2cc(C)on2)cc1OCC | inactive | 4.47 |
| O=C(O)CCC(=O)OCC1CCCCC1 | inactive | 6.49 |

| Structure (SMILES) | Potency | cell number change [%] |
| --- | --- | --- |
| CCCNC(=O)Nc1nc(CC(=O)OCC)cs1 | inactive | -16.9 |
| O=C(COC(=O)c1cccc(S(=O)(=O)N2CCCC2)c1)Nc1ccccc1 | inactive | – |
| CCc1nc(SCC(=O)Nc2ccccc2)c2c(=O)n(C)c(=O)n(C)c2n1 | 7.31 µM (active) | -27.3 |
| O=C(CNC(c1ccccc1)c1ccccc1)NCc1ccccc1Cl | inactive | 11.7 |
| COCCCNC(=O)c1c(N)n(/N=C/c2ccccn2)c2nc3ccccc3nc12 | 7.31 µM (active) | – |
| CCOc1ccc(C(C)=O)cc1CSC(=N)N | inactive | 0.606 |
| COC(=O)c1ccc(NC(=O)CCNS(=O)(=O)c2cccc3nonc23)cc1 | inactive | 6.69 |
| CC(=O)Nc1ccc(S(=O)(=O)NNC(=O)CCC(=O)Nc2cc(C)ccc2C)cc1 | 2.31 µM (active) | 1.21 |
| c1ccc(-c2cnn3c(-c4ccccc4)c(-c4ccccc4)nc3n2)cc1 | 3.26 µM (active) | -3.03 |
| CC(=O)c1ccc(NC(=O)CSc2ccc3nnc(-c4cccnc4)n3n2)cc1 | inactive | 1.01 |
| CCc1c(C(=O)Nc2ccccc2)c(C)[nH]c(=S)c1C#N | inactive | 16.5 |
| CCn1c(CSc2nc3ccccc3s2)nnc1SCC(=O)NCC(=O)OC | 25.9 µM (active) | -13.2 |
| COc1ccc(OC)c(N(CC(=O)Nc2ccc(NC(C)=O)cc2)S(C)(=O)=O)c1 | inactive | 18.4 |
| CC1(C)Cc2c(c(-c3ccccc3)nc3sc4c(=O)[nH]c(=S)[nH]c4c23)CO1 | inactive | – |
| O=C(NCCCN1CCCCC1)C1CCN(S(=O)(=O)N2CCC3(CC2)OCCO3)CC1 | inactive | -12.2 |
| Cc1ccc(NC(=O)CCNS(=O)(=O)c2ccc3[nH]c(=O)oc3c2)c(Cl)c1 | inactive | -2.47 |
| Cc1noc(NS(=O)(=O)c2ccc(NC(=O)CCn3c(=O)oc4ccccc43)cc2)c1C | inactive | – |
| Cc1cccc(NC(=O)NC(C)C(c2ccccc2)N2CCN(C)CC2)c1 (stereo not given) | inactive | -13.4 |
| N#CCCN(C(=O)COc1ccc(C#N)cc1)c1ccc(F)cc1 | inactive | 6.15 |
| C=CCSc1nnc(NC(=O)C2CC(=O)N(Cc3ccc(C)cc3)C2)s1 (stereo not given) | inactive | -7.78 |
| O=C(O)C1CC=CCC1C(=O)Nc1ccc(S(=O)(=O)N2CCCc3ccccc32)cc1 (stereo not given) | 23.1 µM (active) | 4.45 |
| CCc1ccccc1Nc1nn2c(=O)c3ccc(C(=O)NCc4cccs4)cc3nc2s1 | inactive | -9.06 |
| CCNC(=O)CN(CCc1ccccc1)S(C)(=O)=O | inactive | -1.75 |
| O=C(CCNC(=O)Cn1ccc2ccccc2c1=O)NCc1ccccn1 | inactive | 1.28 |

| Structure (SMILES) | Potency | cell number change [%] |
| --- | --- | --- |
| CC(C)CC(=O)NC1(C(F)(F)F)C(=O)Nc2c1c(=O)n(C)c(=O)n2C (stereo not given) | 3.66 µM (active) | 2.2 |
| CC(C)CC(=O)Nc1cccc(-c2nc3ncccc3o2)c1 | inactive | -6.34 |
| Nc1c(C(=O)O)sc2nc(-c3ccccc3)cc(-c3ccc(Cl)cc3)c12 | inactive | -6.59 |
| O=C(NCc1ccccc1Cl)C1CCC(=O)N(CCCN2CCCC2=O)C1 (stereo not given) | inactive | -14.7 |
| CCOC(=O)N1CCN(C(=O)C2CCN(c3nnc(-n4cccc4)s3)CC2)CC1 | inactive | 29.4 |
| COc1ccc(NC2=NC3(CCCCC3)N=C(N)N2)cc1 | inactive | -9.76 |
| CCOC(=O)N1CCN(C(=O)C2CCN(S(=O)(=O)N3CCC4(CC3)OCCO4)CC2)CC1 | inactive | – |
| Cc1c(C(N)=O)sc2ncn(CC(=O)N(C)C3CCCCC3)c(=O)c12 | inactive | 7.26 |
| Cc1cc(/C=N/N2CCN(C)CC2)c(C)n1-c1ccccc1F | inactive | – |
| Cc1cc(C)c(OCC(=O)Nc2ccc(S(=O)(=O)N3CCCC3)cc2)c(C)c1 | inactive | – |
| CC(C)C[C@H](NC(=O)C1(c2ccccc2)CCN(C(=O)[C@H]2CSCN2C(=O)OC(C)(C)C)CC1)C(=O)O | inactive | – |
| O=C(CN1CCNC(=O)C1)NCCc1ccc(Cl)cc1Cl | inactive | -23.8 |
| CC(OC(=O)Cc1ccc(Br)cc1)C(=O)NC1CCCCC1C (stereo not given) | inactive | 5.28 |
| Cc1cccc(N2CCN(S(=O)(=O)c3c(C)noc3/C=C/N(C)C)CC2)c1C | inactive | 12.9 |
| CCOC(=O)C1(Cc2cccc(Cl)c2)CCCN(C(=O)c2cn[nH]c2)C1 (stereo not given) | inactive | -11.4 |
| Cc1cccc(C)c1OCc1nnc(SCC(=O)Nc2ccccc2F)o1 | inactive | -7.4 |
| CCOC(=O)N1CCN(C(=O)CSc2ccc(Cl)cc2)CC1 | 2.59 µM (active) | 4.78 |
| Cc1nc(Nc2ccccc2Br)c2nnn(Cc3ccccc3)c2n1 | inactive | 8.19 |
| Cc1cc(-c2nn(C)c(=O)c3ccccc23)ccc1CNC(=O)NC1CCCCC1 | inactive | 19.3 |
| Cc1ccc(-c2nnc(SCC(=O)Nc3ccc(N4CCOCC4)cc3)o2)cc1 | inactive | -5.45 |
| CCCn1c(=O)c2sccc2n2c(CCCC(=O)NCc3ccco3)nnc12 | 29.1 µM (active) | -3.77 |
| N#Cc1ccccc1S(=O)(=O)N1CCN(C(=O)CN2CCCSc3ccccc32)CC1 | 2.06 µM (active) | -12.9 |
| CC(NC(=O)c1ccccc1F)c1nnc(SCC(=O)N2CCN(c3ccccc3)CC2)n1C (stereo not given) | 0.82 µM (active) | -26.5 |
| COCCCn1c(-c2ccc(OC)cc2)nc2nc3ccccc3nc21 | inactive | 5.75 |

| Structure (SMILES) | Potency | cell number change [%] |
| --- | --- | --- |
| CCn1c(SCC(=O)N2CCCC2)nc2ccccc2c1=O | inactive | -13.8 |
| CO/N=C/CC(=O)Nc1ccc(F)cc1F | inactive | 16.8 |
| COc1ccc(NC(=O)C(OC(=O)c2ccc([N+](=O)[O-])o2)c2ccccc2)cc1Cl (stereo not given) | inactive | 0.814 |
| CCOc1ccc(OCC)c(S(=O)(=O)NCc2ccccn2)c1 | inactive | -15.9 |
| Cc1ccc2c(n1)CC(C)(C)C/C2=N\O | inactive | 3.94 |
| CCN(CC)CCn1c(=N)n(CCO)c2ccccc21 | 3.26 µM (active) | -11.1 |
| CCCCN1C(=O)C(=O)N(CC(=O)Nc2cc(OCC)c(N3CCOCC3)cc2OCC)C1=O | inactive | -17.5 |
| C[C@H](NC(=O)Nc1cccc(C(F)(F)F)c1)C(=O)O | inactive | 14.7 |
| CCC(=O)Nc1cc(=O)[nH]c2ncnn12 | inactive | -14.7 |
| CN(C)c1ccc(/C=N/NC(=O)c2ccnn2C)cc1 | inactive | -10.8 |
| O=C(CSc1ncccn1)Nc1ccccc1 | inactive | 17.6 |
| COc1ccc(/C=N/Nc2nnc(-c3ncc[nH]3)c3ccccc23)cc1 | inactive | -1.94 |
| Cc1c(C(=O)NCC2CCCO2)oc2ccc(S(=O)(=O)N3CCCC3)cc12 (stereo not given) | inactive | -3.78 |
| O=S(=O)(Nc1cccnc1)c1ccc(Br)c2ccccc12 | 7.31 µM (active) | -5.22 |
| O=C(CCN1C(=O)/C(=C\c2ccccc2)SC1=S)N1CCCCC1 | inactive | 9.57 |
| CCCCNC(=O)CC1NCCNC1=O (stereo not given) | inactive | -9.85 |
| COc1ccc(-n2c(O)c(/C=N/NS(=O)(=O)c3ccc(C)cc3)c3ccccc3c2=O)cc1OC | 8.2 µM (active) | -21 |
| COc1ccccc1NC(=O)/C(C#N)=C/c1cccnc1 | inactive | 14.4 |
| CN(C)c1ccc(C(=O)N2CCCC(CCC(=O)N3CCN(c4ccccn4)CC3)C2)cc1 (stereo not given) | inactive | -25.3 |
| CCCCC[C@H]1CN(CCc2ccccc2)C(=O)[C@@H]1CC(=O)NCc1ccc(OC)cc1 | inactive | -13.8 |
| COc1ccc(OC(=O)NCCc2ccccc2)cc1 | inactive | – |
